Assay [1] in a line: Caspase-3/7 induction in CHO-K1 cells by small molecules, qHTS assay (AID 1346980). Note: nearly all actives have a fitted effect of over 15% in size. Note: potency is the fitted concentration of half-maximal effect. Put shortly:
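Luminescent Caspase-Glo 3/7 read (30min, room temperature) quantified apoptosis induction. Cells were wild-type CHO-K1, treated with compound for 17hr at 37 C and 5% CO2.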
In general terms: In qHTS, concentration-response curves come from the screen itself.

Assay [2] is described as follows: Caspase-3/7 induction in HepG2 cells by small molecules, qHTS cell viability counter screen (AID 1346981). Note: nearly all actives have a fitted effect of over 30% in size. Note: potency is the fitted concentration of half-maximal effect. Put shortly: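 HepG2, WT, 2,000 cells/well; 5 hr pre-incubation 37 C/5% CO2; compound pin-transferred from DMSO; 16 hr exposure; CellTiter-Fluor, 1 hr; fluorescence read.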
In assay [3] the target is Nuclear receptor subfamily 1 group I member 2 (Homo sapiens) (UniProt O75469). In words: Human pregnane X receptor (PXR) small molecule agonists, qHTS assay (AID 1346982). Note: nearly all actives have a fitted effect of over 35% in size. Note: potency is the fitted concentration of half-maximal effect. Put shortly: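 Luciferase signal from ONE-Glo (30 min, room temperature) measured activation of hPXR-driven CYP3A4 reporter expression in PXR-Luc HepG2 cells treated with compounds for 24 hr at 37 C.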
Nuclear receptor subfamily 1 group I member 2 (Homo sapiens), sequence (O75469 whole entry, looked up): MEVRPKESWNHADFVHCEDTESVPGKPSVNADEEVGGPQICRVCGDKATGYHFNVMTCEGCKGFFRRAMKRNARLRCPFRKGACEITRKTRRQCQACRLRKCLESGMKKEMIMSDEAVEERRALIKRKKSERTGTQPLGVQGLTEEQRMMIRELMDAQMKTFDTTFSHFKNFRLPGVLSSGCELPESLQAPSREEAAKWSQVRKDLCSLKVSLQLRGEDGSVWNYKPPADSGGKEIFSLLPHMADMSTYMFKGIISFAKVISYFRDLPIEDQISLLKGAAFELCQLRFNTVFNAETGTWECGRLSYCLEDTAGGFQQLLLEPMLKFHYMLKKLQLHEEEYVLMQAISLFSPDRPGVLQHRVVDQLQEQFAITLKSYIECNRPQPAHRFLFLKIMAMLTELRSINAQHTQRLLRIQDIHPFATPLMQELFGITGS

Assay [4] addresses Cytochrome P450 2D6 (Homo sapiens) (UniProt P10635). Nature of the assay: Cytochrome P450 Family 2 Subfamily D Member 6 (CYP2D6) small molecule antagonists: luciferase reporter qHTS assay (AID 1671196). Note: nearly all actives have a fitted effect of over 50% in size. Note: potency is the fitted concentration of half-maximal effect. Put shortly:
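Read-out is luminescence from luciferin formed by CYP2D6 turnover of a proluciferin substrate, recorded as relative luminescence units. Reactions ran 1 h at room temperature after NADPH regeneration solution was added.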
For orientation: Reporter assays use an easily measured gene product as a stand-in for the process of interest.

In assay [5] the target is Cytochrome P450 2C19 (Homo sapiens) (UniProt P33261). In words: Cytochrome P450 Family 2 Subfamily C Member 19 (CYP2C19) small molecule antagonists: luciferase reporter qHTS assay (AID 1671197). Note: nearly all actives have a fitted effect of over 65% in size. Note: potency is the fitted concentration of half-maximal effect. In outline:
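Relative luminescence units recorded 20 min after the detection reagent stopped a 1 h, 37C CYP2C19 reaction on proluciferin substrate, which was started by NADPH regeneration following 10 min room-temperature compound preincubation; ketoconazole positive control.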

The target in assay [6] is Cytochrome P450 1A2 (Homo sapiens) (UniProt P05177). In words: Cytochrome P450 Family 1 Subfamily A Member 2 (CYP1A2) small molecule antagonists: luciferase reporter qHTS assay (AID 1671199). Note: nearly all actives have a fitted effect of over 50% in size. Note: potency is the fitted concentration of half-maximal effect. In outline: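 P450-Glo CYP1A2, 1536-well qHTS: enzyme/proluciferin substrate + cpd (DMSO), 10 min RT; NADPH regen, 1 h RT; detection reagent, 20 min; luminescence, RLU.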
Cytochrome P450 1A2 (Homo sapiens), sequence (P05177 whole entry, looked up): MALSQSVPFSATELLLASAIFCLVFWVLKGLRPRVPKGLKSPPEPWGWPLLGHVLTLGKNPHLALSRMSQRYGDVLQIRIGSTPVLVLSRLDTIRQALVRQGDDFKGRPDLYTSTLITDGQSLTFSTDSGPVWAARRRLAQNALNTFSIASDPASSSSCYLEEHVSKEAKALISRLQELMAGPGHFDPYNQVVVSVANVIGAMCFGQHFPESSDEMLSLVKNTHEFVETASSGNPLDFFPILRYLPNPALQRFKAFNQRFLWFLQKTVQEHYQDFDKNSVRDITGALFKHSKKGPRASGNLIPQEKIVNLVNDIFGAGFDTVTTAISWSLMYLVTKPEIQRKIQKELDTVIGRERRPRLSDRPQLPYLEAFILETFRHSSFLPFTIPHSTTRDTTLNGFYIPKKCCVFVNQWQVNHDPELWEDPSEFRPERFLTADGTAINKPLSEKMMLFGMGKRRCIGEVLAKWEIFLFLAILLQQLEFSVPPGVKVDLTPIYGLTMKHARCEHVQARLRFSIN
Assay [7] deals with Cytochrome P450 3A4 (Homo sapiens) (UniProt P08684). In words: Cytochrome P450 Family 3 Subfamily A Member 4 (CYP3A4) small molecule antagonists: luciferase reporter qHTS assay (AID 1671201). Note: nearly all actives have a fitted effect of over 50% in size. Note: potency is the fitted concentration of half-maximal effect. Put shortly:
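qHTS, 1536-well. CYP3A4 + proluciferin substrate, cpd 10 min RT → NADPH regen 1 h RT → detection reagent 20 min → luminescence (RLU). Ketoconazole positive control.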

Assay [8] concerns the target Voltage-gated inwardly rectifying potassium channel KCNH2 (Homo sapiens) (UniProt Q12809). Nature of the assay: Human Ether-a-go-go-Related Gene (hERG) channel small molecule antagonists: fluorescence cell-based qHTS assay (AID 1671200).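 Note: hERG-expressing U2OS cells given a thallium stimulus after FluxOR II dye loading; series mostly up to about 77 µM; nearly all actives have a fitted effect of over 50% in size.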 In outline: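 Fluorescence at 540 nm emission (480 nm excitation) was recorded kinetically for 2 min at 1-second intervals once the thallium-containing stimulus reached cells previously loaded with FluxOR II dye.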
A general note: hERG is a cardiac potassium channel; its block is linked to QT prolongation.

Assay [9] addresses Cytochrome P450 2C9 (Homo sapiens) (UniProt P11712). In words: Cytochrome P450 Family 2 Subfamily C Member 9 (CYP2C9) small molecule antagonists: luciferase reporter qHTS assay (AID 1671198). Note: nearly all actives have a fitted effect of over 50% in size. Note: potency is the fitted concentration of half-maximal effect. Put shortly: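 Enzyme-substrate mix preincubated with compound 10 min at room temperature; reaction started with NADPH regeneration solution, 1 h 37C. Luminescent luciferin product read after 20 min detection reagent.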

Values without a mark were called inactive. Records with an inconclusive call do not appear. Activity calls are given as the source filed them. Calls come from the whole dose curve; as a rule, active = well fitted curve in the direction sought with a large enough effect in the repeat runs; inconclusive = weak or mixed curves; inactive = no such curve, though single readings can be large; an effect the other way counts as inactive or inconclusive.

Cytochrome P450 2C19 (Homo sapiens), sequence (P33261 whole entry, looked up): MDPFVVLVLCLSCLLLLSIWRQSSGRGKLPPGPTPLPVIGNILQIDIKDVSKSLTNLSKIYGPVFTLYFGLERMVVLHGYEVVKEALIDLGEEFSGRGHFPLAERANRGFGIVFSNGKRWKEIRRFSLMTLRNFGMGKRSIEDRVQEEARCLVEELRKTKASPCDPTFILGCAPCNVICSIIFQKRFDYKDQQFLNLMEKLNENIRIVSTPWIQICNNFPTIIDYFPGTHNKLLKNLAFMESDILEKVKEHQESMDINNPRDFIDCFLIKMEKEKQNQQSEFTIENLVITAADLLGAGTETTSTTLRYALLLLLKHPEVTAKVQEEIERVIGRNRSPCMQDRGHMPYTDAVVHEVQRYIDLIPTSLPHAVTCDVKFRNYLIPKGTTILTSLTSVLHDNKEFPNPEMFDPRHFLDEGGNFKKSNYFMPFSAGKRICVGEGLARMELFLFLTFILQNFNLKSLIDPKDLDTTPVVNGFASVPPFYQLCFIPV
Cytochrome P450 2C9 (Homo sapiens), sequence (P11712 whole entry, looked up): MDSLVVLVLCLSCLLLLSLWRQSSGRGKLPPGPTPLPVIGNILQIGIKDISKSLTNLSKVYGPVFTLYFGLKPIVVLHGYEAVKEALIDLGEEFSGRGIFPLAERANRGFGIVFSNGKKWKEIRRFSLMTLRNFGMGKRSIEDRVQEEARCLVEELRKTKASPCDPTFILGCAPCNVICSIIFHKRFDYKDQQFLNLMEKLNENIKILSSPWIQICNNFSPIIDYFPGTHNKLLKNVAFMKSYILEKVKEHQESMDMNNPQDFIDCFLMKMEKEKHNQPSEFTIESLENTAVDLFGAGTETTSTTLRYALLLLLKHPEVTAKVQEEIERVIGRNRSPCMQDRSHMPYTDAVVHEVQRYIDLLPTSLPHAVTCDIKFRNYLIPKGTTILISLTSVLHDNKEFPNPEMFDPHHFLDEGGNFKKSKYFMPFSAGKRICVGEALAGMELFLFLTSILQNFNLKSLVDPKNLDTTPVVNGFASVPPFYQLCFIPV
Cytochrome P450 3A4 (Homo sapiens), sequence (P08684 whole entry, looked up): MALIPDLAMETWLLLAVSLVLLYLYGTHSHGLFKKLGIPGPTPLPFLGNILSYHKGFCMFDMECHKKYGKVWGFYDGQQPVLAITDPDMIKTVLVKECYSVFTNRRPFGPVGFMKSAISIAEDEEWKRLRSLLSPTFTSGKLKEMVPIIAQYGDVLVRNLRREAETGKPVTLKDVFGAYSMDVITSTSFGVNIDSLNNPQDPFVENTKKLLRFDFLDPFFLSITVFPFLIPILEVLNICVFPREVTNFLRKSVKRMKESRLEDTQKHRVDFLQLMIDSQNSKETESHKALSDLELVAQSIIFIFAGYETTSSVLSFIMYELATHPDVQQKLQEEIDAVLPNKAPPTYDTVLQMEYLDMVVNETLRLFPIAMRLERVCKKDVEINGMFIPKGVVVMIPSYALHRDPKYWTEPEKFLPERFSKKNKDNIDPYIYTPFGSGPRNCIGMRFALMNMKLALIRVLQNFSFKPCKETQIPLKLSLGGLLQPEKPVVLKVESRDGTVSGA
Voltage-gated inwardly rectifying potassium channel KCNH2 (Homo sapiens), sequence (Q12809 whole entry, looked up): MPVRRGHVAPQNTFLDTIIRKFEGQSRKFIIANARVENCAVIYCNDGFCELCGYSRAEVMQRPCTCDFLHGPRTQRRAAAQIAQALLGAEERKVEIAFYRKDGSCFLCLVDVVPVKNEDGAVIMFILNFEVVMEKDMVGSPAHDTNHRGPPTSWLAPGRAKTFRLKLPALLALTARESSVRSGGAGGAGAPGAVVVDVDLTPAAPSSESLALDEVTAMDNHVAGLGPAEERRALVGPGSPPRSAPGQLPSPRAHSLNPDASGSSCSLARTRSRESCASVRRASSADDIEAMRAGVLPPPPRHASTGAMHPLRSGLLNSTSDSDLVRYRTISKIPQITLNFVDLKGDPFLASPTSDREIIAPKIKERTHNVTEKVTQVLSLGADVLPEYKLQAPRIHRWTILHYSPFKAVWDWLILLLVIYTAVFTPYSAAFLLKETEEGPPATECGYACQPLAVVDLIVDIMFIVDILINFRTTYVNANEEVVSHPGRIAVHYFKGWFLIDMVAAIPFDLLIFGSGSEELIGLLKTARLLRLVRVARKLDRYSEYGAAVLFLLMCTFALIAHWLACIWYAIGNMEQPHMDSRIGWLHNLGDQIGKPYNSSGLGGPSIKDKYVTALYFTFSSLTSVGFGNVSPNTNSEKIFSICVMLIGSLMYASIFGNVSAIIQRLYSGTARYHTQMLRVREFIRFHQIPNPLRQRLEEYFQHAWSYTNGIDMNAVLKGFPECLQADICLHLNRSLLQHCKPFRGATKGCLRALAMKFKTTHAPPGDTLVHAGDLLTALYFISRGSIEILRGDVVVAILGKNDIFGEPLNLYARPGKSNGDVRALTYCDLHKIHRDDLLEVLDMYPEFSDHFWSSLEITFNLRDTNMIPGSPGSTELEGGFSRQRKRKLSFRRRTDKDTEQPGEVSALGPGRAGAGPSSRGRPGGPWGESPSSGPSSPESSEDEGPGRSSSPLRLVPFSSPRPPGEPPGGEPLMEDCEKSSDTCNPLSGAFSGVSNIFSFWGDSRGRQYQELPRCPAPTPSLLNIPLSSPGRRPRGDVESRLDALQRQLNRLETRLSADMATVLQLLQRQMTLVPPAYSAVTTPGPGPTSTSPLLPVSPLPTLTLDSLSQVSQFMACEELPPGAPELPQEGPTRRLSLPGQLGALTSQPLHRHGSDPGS
Cytochrome P450 2D6 (Homo sapiens), sequence (P10635 whole entry, looked up): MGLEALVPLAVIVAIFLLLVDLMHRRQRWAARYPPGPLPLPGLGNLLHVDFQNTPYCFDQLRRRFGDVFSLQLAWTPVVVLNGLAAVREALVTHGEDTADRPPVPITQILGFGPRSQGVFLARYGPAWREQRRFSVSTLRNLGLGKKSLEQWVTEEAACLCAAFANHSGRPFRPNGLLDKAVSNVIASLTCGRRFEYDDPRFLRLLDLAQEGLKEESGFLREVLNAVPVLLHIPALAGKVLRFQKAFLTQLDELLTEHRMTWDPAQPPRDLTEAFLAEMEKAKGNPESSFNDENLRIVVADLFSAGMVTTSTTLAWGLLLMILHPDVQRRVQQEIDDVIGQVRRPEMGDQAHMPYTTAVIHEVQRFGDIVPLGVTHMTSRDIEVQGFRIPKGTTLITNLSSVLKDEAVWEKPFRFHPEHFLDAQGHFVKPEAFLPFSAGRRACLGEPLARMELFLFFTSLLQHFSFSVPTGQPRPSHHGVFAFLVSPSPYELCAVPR

For the compound `Cn1ccnc1`, the Potency entry in assay [1], in assay [2], in assay [3], in [4], in [5] and in assay [6] was “inactive” throughout. In assay [7], the Potency entry was “inactive”.

Turning to `O=C(c1ccccc1)c1ccc(Cl)cc1`, the Potency result in assay [1], in assay [2], in [3], in [4], in assay [8] and in [7] was “inactive” each time. For the same compound, the Potency in assay [5] is 15.9 µM (active).

Regarding `Oc1ccc2c(c1)CCC2`, the Potency entry in [1], in assay [2], in [3], in [4], in [9] and in assay [8] was “inactive” each time. In [7], the Potency result was “inactive”.

On to `Cc1cccc(C)c1C`, for which the Potency entry in assay [1], in assay [2], in assay [3], in [4], in assay [5] and in assay [9] was “inactive” in each case. Moreover, the Potency result in assay [7] is “inactive”.

For the compound `Brc1cc(Br)cc(Br)c1`, the Potency result in assay [1], in assay [2], in assay [3], in assay [4], in [5] and in assay [9] was “inactive” each time. Besides, the Potency entry in [8] and in assay [7] was “inactive” throughout.

For `O=C1OCc2ccccc21`, the Potency entry in assay [1], in assay [2], in assay [3], in assay [4], in assay [9] and in assay [6] was “inactive” throughout. Besides, the Potency result in assay [8] and in [7] was “inactive” throughout.

For the compound `Nc1ccc2c(S(=O)(=O)O)cccc2c1S(=O)(=O)O`, the Potency result in [1], in [2], in assay [3], in [4], in assay [5] and in assay [8] was “inactive” each time. Further, the Potency entry in assay [7] was “inactive”.

For `C=C1CC[C@H]2O[C@]2(C)CC[C@@H]2[C@@H]1CC2(C)C`, the Potency entry in assay [1], in [2], in assay [3], in assay [4], in [5] and in assay [8] was “inactive” each time. For the same compound, the Potency entry in assay [7] is “inactive”.

On to `N#Cc1ccc(C/C(=N/NC(=O)Nc2ccc(OC(F)(F)F)cc2)c2cccc(C(F)(F)F)c2)cc1`, for which the Potency result in [1] and in assay [2] was “inactive” each time. Further, the Potency in assay [3] was 54.5 µM (active); in [4], 39.9 µM (active); in assay [5], 12.6 µM (active); in assay [6] it was 25.2 µM (active).

For `CC(C)c1ccc2sc3ccccc3c(=O)c2c1`, the Potency entry in [1], in assay [2] and in [7] was “inactive” each time. Moreover, the Potency in assay [3] was 17.2 µM (active); in assay [4], 28.3 µM (active); in assay [5] it was 7.96 µM (active); in assay [9] it was 11.2 µM (active).

For the compound `C/C=C/C(=O)C1=C(C)C=CCC1(C)C`, the Potency entry in [1], in assay [2], in assay [3], in assay [4], in assay [5] and in assay [6] was “inactive” in each case. The Potency result in [8] and in assay [7] was “inactive” each time.

Take `CCCCCCCCCCCCN1CCCC1=O`: the Potency entry in [1], in assay [4], in assay [8] and in assay [7] was “inactive” in each case. In addition, the Potency in [2] was 61.1 µM (active); in [3], 27.3 µM (active); in assay [5], 35.6 µM (active); in [9] it was 31.7 µM (active).

Regarding `COc1c(Br)cc(Br)c(C)c1Br`, the Potency entry in assay [1], in assay [2], in [3], in assay [4], in assay [9] and in assay [8] was “inactive” in each case. The Potency result in [7] is “inactive”. Moreover, in assay [5], the Potency is 89.4 µM (active).

With `CCC(=O)OC/C=C(\C)CCC=C(C)C`, the Potency entry in assay [1], in assay [2], in [3], in [4], in assay [9] and in assay [7] was “inactive” throughout.

Take `Nc1ccc(Cl)c([N+](=O)[O-])c1`: the Potency entry in [1], in assay [2], in assay [4], in assay [5] and in assay [7] was “inactive” in each case.

For the compound `CCN(CC)c1ccc(N=Nc2ccccc2)cc1`, in assay [1], the Potency entry was “inactive”. Moreover, the Potency in assay [2] was 27.3 µM (active); in assay [3], 1.37 µM (active); in assay [5], 20 µM (active); in assay [9] it was 10 µM (active); in [6], 11.2 µM (active).

Regarding `Cc1cc(C)c(O)c(C(C)(C)C)c1`, the Potency result in assay [1], in assay [2], in assay [3], in assay [4], in assay [8] and in assay [7] was “inactive” throughout.

Turning to `CCc1cccc(C)c1N(C(=O)C(=O)O)C(C)COC` (stereo not given), the Potency entry in [1], in [2], in assay [3], in [5], in assay [6] and in assay [8] was “inactive” throughout. For the same compound, the Potency entry in assay [7] is “inactive”.

As for `CCCC(=O)c1cc(O)c(O)cc1O`, the Potency result in assay [1] and in assay [8] was “inactive” throughout. Moreover, the Potency was 40.9 µM (active) in assay [2]; 51.7 µM (active) in assay [4]; 20 µM (active) in assay [5]; 26.7 µM (active) in assay [9]; 37.7 µM (active) in [6].

As to `CCSCC`, the Potency result in [1], in assay [2], in [4], in assay [5], in assay [6] and in assay [8] was “inactive” each time. In addition, the Potency entry in assay [7] was “inactive”.

Regarding `ClC(c1ccccc1)(c1ccccc1)c1ccccc1`, the Potency result in assay [1], in [2], in assay [6] and in assay [7] was “inactive” throughout. The Potency in [3] is 9.69 µM (active); in assay [5], 0.224 µM (active); in assay [9], 1.59 µM (active).

For the compound `CCC1(C)C(=O)N(Cl)C(=O)N1Cl` (stereo not given), the Potency entry in assay [1], in assay [2], in assay [3], in assay [5], in [9] and in assay [6] was “inactive” in each case. In addition, the Potency entry in assay [8] and in assay [7] was “inactive” each time.

As to `COc1cc(OC)nc(NC(=O)NS(=O)(=O)Nc2ccccc2C(=O)N(C)C)n1`, the Potency entry in assay [1], in [2] and in [8] was “inactive” in each case. Also, the Potency is 43.3 µM (active) in assay [3], 39.9 µM (active) in [5] and 31.7 µM (active) in assay [9].

As for `CC(C)(C)c1ccc(OC2CCCCC2O)cc1` (stereo not given), the Potency entry in assay [1] and in assay [2] was “inactive” in each case. The Potency in assay [3] is 27.3 µM (active); in [5], 31.7 µM (active); in [6] it was 35.6 µM (active).

Turning to `Oc1ccc(C2(c3ccc(O)c(C4CCCCC4)c3)CCCCC2)cc1C1CCCCC1`, the Potency is 13.7 µM (active) in [1]; 30.6 µM (active) in assay [2]; 8.63 µM (active) in [3]; 8.94 µM (active) in [5]; 14.2 µM (active) in assay [7]. In addition, the Potency result in [8] was “inactive”.

Regarding `CSc1ccc(O)cc1C`, the Potency entry in assay [1], in assay [2], in [4] and in assay [8] was “inactive” throughout. Besides, the Potency in [6] is 63.3 µM (active).

As to `CC1CCC(C(C)(C)O)CC1` (stereo not given), the Potency entry in assay [1], in assay [2], in [3], in assay [5], in assay [9] and in assay [6] was “inactive” throughout. For the same compound, the Potency result in [8] and in assay [7] was “inactive” throughout.

With `CCN(CC)c1ccc(C=O)c(O)c1`, the Potency entry in [1], in [2], in assay [4] and in assay [7] was “inactive” each time. Also, the Potency in [3] was 61.1 µM (active); in assay [6] it was 17.8 µM (active).

The record behind these values is PubChem BioAssay (Tox21).
